In the library only some 3.1% were active in any assay of this set; here they are far more common.
PI4K2A block = inhibitors of human PI4K2A; hit rate 0.13% among 420,000; Q9BTU6; AID 1346378; purified PI4K2A, ADP-Glo luminescence, 1 h; hits give low values; activity change, negative = inhibition, % at 76.9 µM; in the data active = activity change below about -50%; inconclusive = mostly about -30% to -49%
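Compounds are screened against recombinant PI4K2A using PI as substrate and ATP, the latter dispensed at 300 microM. Reactions run one hour at ambient temperature before ADP-Glo detection; full inhibition defined by wells lacking enzyme.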
KAT2A inh = GCN5L2 (KAT2A) acetyltransferase inhibition | Potency, µM (series often up to 58.9 µM), actives largely listed as inhibitors | hit rate 0.21% among 390,000 | Q92830 | GCN5L2 HAT assay, ThioGlo1 CoA-SH fluorescence
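Fluorescence readout, Ex340nm/Em540nm: ThioGlo1 (50uM final) reacts with free CoA thiol released as 20nM GCN5L2 acetylates H3(1-25) peptide (75uM) using acetyl-CoA (70uM). Compound and enzyme sat 15 min beforehand; 20 min room-temperature reaction.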
VDR inh = vitamin D3 receptor (human) inhibition. VDR-SRC2-3 peptide fluorescence polarization, 2 h. Potency, µM, most hits filed as inhibitors. P11473. hit rate 0.93% among 400,000
Target sequence (P11473 whole entry, looked up): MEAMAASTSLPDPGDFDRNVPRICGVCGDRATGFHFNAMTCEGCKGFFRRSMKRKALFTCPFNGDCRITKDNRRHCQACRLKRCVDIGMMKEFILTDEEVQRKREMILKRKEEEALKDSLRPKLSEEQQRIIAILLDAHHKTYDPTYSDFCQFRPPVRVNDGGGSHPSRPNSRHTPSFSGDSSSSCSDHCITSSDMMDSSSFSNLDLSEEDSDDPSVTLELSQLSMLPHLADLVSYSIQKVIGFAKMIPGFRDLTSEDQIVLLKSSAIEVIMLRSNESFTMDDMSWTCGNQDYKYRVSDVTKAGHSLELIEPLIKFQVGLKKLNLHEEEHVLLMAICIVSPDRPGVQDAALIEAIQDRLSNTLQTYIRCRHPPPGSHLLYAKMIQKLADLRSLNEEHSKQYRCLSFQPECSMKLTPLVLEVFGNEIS
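Two reagent solutions held at 4 deg C in the dark were dispensed, compounds pinned at 23 nl, and the mixture incubated 2 h at room temperature. Read-out: fluorescence polarization of VDR–SRC2-3 peptide binding.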
GLS inh = blocks human kidney-isoform glutaminase activity | GLS enzymatic activity, qHTS titration | hit rate 0.21% among 410,000 | O94925 | Potency, µM (top dose mostly 45.5 µM), hits mostly inhibitors
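Coupled fluorescence readout: glutamate oxidase/HRP/Amplex Red detect glutamate formed by hKGA from L-glutamine (1 mM solution added). Buffer 45 mM KH2PO4 pH 8.2, 0.02% Tween-20; reads at t0 and 30 min RT.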
PLK1 PBD block = inhibitors of human PLK1 polo-box domain binding. P53350. Plk1 PBD binding of FITC phosphopeptide, fluorescence polarization. Potency, µM, hits mostly inhibitors. hit rate 2.8% among 360,000; note: series mostly up to about 57 µM; nearly all actives have a fitted effect of over 65% in size
Each line names hits and unclear results; the compound was inactive in the other large screens. Unless noted, calls come from the whole dose curve; as a rule, active = well fitted curve in the direction sought with a large enough effect; inconclusive = small, poorly fitted or top-dose-only effect, or another doubt; inactive = no such curve, though single readings can be large; an effect the other way counts as inactive or inconclusive.

COc1ccc(S(=O)(=O)c2c(Nc3c(C)cccc3C)sc(C(=O)c3ccc4c(c3)OCO4)c2N)cc1	none (no result: PLK1 PBD block)
CC(=O)Nc1ccc2c(c1)C(C)(C)C(C)N2C (centres undefined)	VDR inh 45µM
CC(C)CSC1=NSC2=NC(=O)/C(=C\c3coc4ccccc4c3=O)C(=N)N12	KAT2A inh inconclusive, VDR inh 79µM, PLK1 PBD block 17µM
O=C(O)C1=NN(c2cc(Cl)c(S(=O)(=O)O)cc2Cl)C(=O)C1	GLS inh 1.1µM, PLK1 PBD block inconclusive (no result: KAT2A inh)
COC(=O)c1cn(-c2ccc(-c3noc4c3C(=O)N(CC(=O)N3CCOCC3)CC4)cc2)nn1	none (no result: KAT2A inh, VDR inh, GLS inh, PLK1 PBD block)
O=C(c1ccc(C(F)(F)F)cc1)N1CCC(c2noc(-c3ccc(S(=O)(=O)N4CCCC4)cc3)n2)CC1	none (no result: PLK1 PBD block)
Cc1c(/C=C(\C#N)C(=O)Nc2cccc(Cl)c2)c2ccccc2n1Cc1ccccc1Cl	none (no result: PLK1 PBD block)
O=C(N/N=C1\CCCc2ccccc21)c1cccc([N+](=O)[O-])c1	KAT2A inh 31.6µM
Cc1cc(=O)[nH]c(SCC(=O)C23CC4CC(CC(C4)C2)C3)c1C#N	VDR inh inconclusive, PLK1 PBD block 24µM
CCCCC(=O)NC(=S)Nc1cccc(NC(=O)CC)c1	none
CCCN1C2=C(C(=O)CC(C)(C)C2)C(c2ccc(F)cc2)C2=C1c1ccccc1C2=O (centres undefined)	PLK1 PBD block 12µM
Cc1cccc(-c2nsc(SCC(=O)Nc3nccs3)n2)c1	PLK1 PBD block 18.9µM
CCn1c(=O)n(CC(=O)N2CCCC2)c(=O)c2ccccc21	none (no result: KAT2A inh, VDR inh, GLS inh, PLK1 PBD block)
Cc1nc2ccccn2c1-c1ccnc(=S)[nH]1	KAT2A inh inconclusive, VDR inh inconclusive, GLS inh inconclusive, PLK1 PBD block 27µM
CCCN=C(C)c1c(-c2ccccc2)[nH]n(-c2nc3ccccc3s2)c1=O	none
COc1ccc(S(=O)(=O)N2CC=C(C(=O)NC3CCCC3)CC2)cc1	PLK1 PBD block 30µM
OCCOCCOCCO	none (no result: PI4K2A block, PLK1 PBD block)
COC(=O)[C@]12C[C@H](CC(=O)NCCC(C)C)C(=O)N(Cc3cccc4ccccc34)C1=C[C@H](C1CCCC1)O[C@@H]2C	none (no result: KAT2A inh, VDR inh, GLS inh, PLK1 PBD block)
c1ccc(-c2cn3nc4c(nc3n2)CCCC4)cc1	PI4K2A block -52, KAT2A inh inconclusive
NN=C1c2cc(S(=O)(=O)NCCO)ccc2-c2ccc(S(=O)(=O)NCCO)cc21	none (no result: PI4K2A block, KAT2A inh, GLS inh, PLK1 PBD block)
COc1ccc2c(c1)Cc1sc(NC(=O)c3ccc(Cl)cc3)nc1-2	none (no result: PLK1 PBD block)
OC(CNCc1ccc(-c2ccccc2)cc1)c1ccccc1 (centres undefined)	none
CS(=O)(=O)c1ccc(Sc2nc3ccccc3s2)c([N+](=O)[O-])c1	none
O=C(CCn1nnc(-c2cccs2)n1)N1CCOCC1	none (no result: KAT2A inh, VDR inh, GLS inh, PLK1 PBD block)
CCN(CC)S(=O)(=O)N1CCC(C(=O)NC2CCCc3ccccc32)CC1 (centres undefined)	none
Cc1ccc(OCC(=O)Sc2ccc(C)cc2)cc1	VDR inh 45µM, PLK1 PBD block 6µM
CC1=CC(=O)C2=C(C)CC[C@H]3[C@H](C)C(=O)O[C@@H]3C12 (some centres undefined)	none (no result: PI4K2A block, GLS inh, PLK1 PBD block)
O=C(c1cccc(OC2CCN(Cc3ccc(F)cc3)CC2)c1)N1CCCC1	PLK1 PBD block 21.2µM
c1ccc2oc(-c3nn4c(Cn5cnc6ccccc65)nnc4s3)cc2c1	PLK1 PBD block inconclusive (no result: KAT2A inh)
N#CCCn1c(=S)[nH]c2ccccc21	PLK1 PBD block inconclusive
COc1ccc(CNC(=O)Cn2nc([N+](=O)[O-])c(Br)c2C)cc1	none
O=C(Nc1ccc(Cl)c([N+](=O)[O-])c1)ONC1=NCCCCC1	GLS inh inconclusive, PLK1 PBD block 26.7µM
CC[C@H](C)[C@H](NC(=O)[C@H](C)NC(=O)[C@H](Cc1cnc[nH]1)NC(=O)[C@@H]1CCCN1C(=O)CNC(=O)[C@H](CC(C)C)NC(=O)[C@H](CC(C)C)NC(=O)[C@H](Cc1ccc(O)cc1)NC(=O)CNC(=O)[C@H](C)NC(=O)[C@H](CO)NC(=O)[C@H](CC(N)=O)NC(=O)[C@H](CC(C)C)NC(=O)[C@@H](NC(=O)[C@H](Cc1c[nH]c2ccccc12)NC(=O)CN)[C@@H](C)O)C(=O)O	none (no result: PI4K2A block, GLS inh, PLK1 PBD block)
CC(/C=N/NC(=O)c1cc(C(C)C)[nH]n1)=C\c1ccccc1	PLK1 PBD block 30µM
COc1ccccc1N=Cc1nc(-c2ccccc2)oc1OC(C)=O	VDR inh inconclusive, PLK1 PBD block inconclusive
COc1ccc(Cl)cc1NC(=O)C/C(C)=N/NC(=O)CCc1ccccc1	none
COc1ccccc1NC(=O)C1=C(C)Nc2c(C(=O)Nc3cccc(C)c3)cnn2C1c1ccccc1C (centres undefined)	KAT2A inh 28µM (no result: PLK1 PBD block)
Cc1ccnc(OC(C(=O)O)C(OCc2ccccc2)(c2ccc(F)cc2)c2ccc(F)cc2)n1 (centres undefined)	VDR inh inconclusive, PLK1 PBD block 26.7µM
CC(=O)OC1C=C[C@]2(C)C(CC(OC(C)=O)[C@@]3(C)C4=CC(=O)OC(c5ccoc5)[C@]4(C)CCC23)C1(C)C (some centres undefined)	VDR inh 56µM (no result: PI4K2A block, GLS inh, PLK1 PBD block)
COc1ccc(NS(=O)(=O)c2ccc(NC(=O)c3ccccc3)cc2)nn1	VDR inh inconclusive, PLK1 PBD block 15µM
COC(=O)c1ccc(CN(C(C)=O)c2ccccc2)o1	VDR inh inconclusive, PLK1 PBD block 27µM
Oc1ccc2ccccc2c1CNc1cnc2ccccc2c1	PLK1 PBD block 3.4µM (no result: GLS inh)
COC(=O)[C@]12C[C@H](CC(=O)N3CCC(c4ccccc4)CC3)C(=O)N(Cc3cccc4ccccc34)C1=C[C@H](COCc1ccccc1)O[C@@H]2C	none (no result: KAT2A inh, VDR inh, GLS inh, PLK1 PBD block)
O=C(CN1CCc2onc(-c3ccc(-n4cc(COc5ccc([N+](=O)[O-])cc5)nn4)cc3)c2C1=O)N1CCOCC1	none (no result: KAT2A inh, VDR inh, GLS inh, PLK1 PBD block)
CCc1ccc(-c2nnn(CCC#N)n2)cc1	none
O=C1C2CCCN2C(=S)N1c1ccccc1 (centres undefined)	PLK1 PBD block 13µM
COc1cc2cc(C(=O)NC(C)c3cccc4ccccc34)c(N)nc2cc1OC (centres undefined)	none (no result: KAT2A inh, VDR inh)
COc1ccc(C(=O)Nc2nc3ccccc3s2)c(OC)c1	VDR inh inconclusive, GLS inh inconclusive, PLK1 PBD block 3.4µM
CC(C)NC(=O)c1sc(=S)n2c1[nH]c(=O)c1ccc(C(=O)NCCc3ccc(Cl)cc3)cc12	GLS inh inconclusive, PLK1 PBD block 27µM
COc1ccc(-c2nsc(SCC(=O)Nc3cc(C)on3)n2)cc1	VDR inh inconclusive, PLK1 PBD block 9.47µM
